Source: PubChem BioAssay (EPA / NIEHS)
Records with an inconclusive call do not appear. The source made the active and inactive calls. Rule for the calls: active = hit-call score of the fitted dose curve at least 0.9, where 1 is the maximum; inconclusive = response in the unintended direction; inactive = score below 0.9.

How the values were obtained:
[1] = biological target: human Purinergic Receptor P2Y, P2RY1 (gene 5028) (UniProt P47900); test: NVS_GPCR_hPY2: NovaScreen (NVS) G Protein-Coupled Receptor Assay for human Purinergic Receptor P2Y (AID 2283281)
Chain of human Purinergic Receptor P2Y, P2RY1 (gene 5028) (P47900 whole entry, looked up): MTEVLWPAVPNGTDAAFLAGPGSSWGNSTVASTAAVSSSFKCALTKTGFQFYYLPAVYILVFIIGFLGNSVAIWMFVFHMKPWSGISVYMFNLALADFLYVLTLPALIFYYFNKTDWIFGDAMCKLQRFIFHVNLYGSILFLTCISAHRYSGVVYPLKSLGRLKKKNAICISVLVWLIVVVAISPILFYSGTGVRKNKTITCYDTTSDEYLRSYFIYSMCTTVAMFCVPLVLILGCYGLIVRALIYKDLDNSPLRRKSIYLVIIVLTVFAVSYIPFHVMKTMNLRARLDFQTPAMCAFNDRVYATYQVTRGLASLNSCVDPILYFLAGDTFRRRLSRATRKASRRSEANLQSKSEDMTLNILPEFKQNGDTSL
Summary of the method: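 Filtration scintillation readout of radioligand displacement on U937 extract, measured 1 h post-dosing. Single 25 uM duplicate screen, then singleton concentration series to 50 uM for chemicals passing threshold; DMSO as baseline.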

[2] = biological target: human Orphanin, Opioid Related Nociceptin Receptor 1 (ORL1), OPRL1 (gene 4987) (UniProt P41146); test: NVS_GPCR_hORL1: NovaScreen (NVS) G Protein-Coupled Receptor Assay for human Orphanin, Opioid Related Nociceptin Receptor 1 (ORL1) (AID 2283283)
Chain of human Orphanin, Opioid Related Nociceptin Receptor 1 (ORL1), OPRL1 (gene 4987) (P41146 whole entry, looked up): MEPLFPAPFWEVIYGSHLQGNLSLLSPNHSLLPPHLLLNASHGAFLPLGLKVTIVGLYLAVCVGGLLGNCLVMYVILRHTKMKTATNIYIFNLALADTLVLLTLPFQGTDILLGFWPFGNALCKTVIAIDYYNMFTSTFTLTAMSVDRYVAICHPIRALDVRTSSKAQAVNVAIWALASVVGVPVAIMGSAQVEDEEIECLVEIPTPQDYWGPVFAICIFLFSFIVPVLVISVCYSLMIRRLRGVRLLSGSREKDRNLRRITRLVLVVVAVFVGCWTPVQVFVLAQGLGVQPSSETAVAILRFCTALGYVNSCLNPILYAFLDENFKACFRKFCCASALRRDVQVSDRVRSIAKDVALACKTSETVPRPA
Summary of the method: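 Cell-free binding using HEK293-derived receptor protein: radioligand displacement measured by filter scintillation 1 hour after dosing. Primary testing at 25 uM in duplicate, followed by singleton concentration series up to 50 uM; DMSO served as negative control.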

[3] = test system: 5-hydroxytryptamine receptor 2C (pig); test: NVS_GPCR_p5HT2C: NovaScreen (NVS) G Protein-Coupled Receptor Assay for pig Serotonin, 5-Hydroxytryptamine Receptor 2C (5HT2C) (AID 2283288)
Summary of the method: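 Radioligand displacement on membranes from pig choroid plexus, detected by filter scintillation counting after 1 h. Tested first at a single 25 uM in duplicate, then in concentration-response for actives; DMSO served as baseline.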

[4] = biological target: rat Adrenergic, Alpha 1, Non-selective Receptor (Adra1), Adra1a (gene 29412) (UniProt P43140); test: NVS_GPCR_rAdra1_NonSelective: NovaScreen (NVS) G Protein-Coupled Receptor Assay for rat Adrenergic, Alpha 1, Non-selective Receptor (Adra1) (AID 2283289)
Chain of rat Adrenergic, Alpha 1, Non-selective Receptor (Adra1), Adra1a (gene 29412) (P43140 whole entry, looked up): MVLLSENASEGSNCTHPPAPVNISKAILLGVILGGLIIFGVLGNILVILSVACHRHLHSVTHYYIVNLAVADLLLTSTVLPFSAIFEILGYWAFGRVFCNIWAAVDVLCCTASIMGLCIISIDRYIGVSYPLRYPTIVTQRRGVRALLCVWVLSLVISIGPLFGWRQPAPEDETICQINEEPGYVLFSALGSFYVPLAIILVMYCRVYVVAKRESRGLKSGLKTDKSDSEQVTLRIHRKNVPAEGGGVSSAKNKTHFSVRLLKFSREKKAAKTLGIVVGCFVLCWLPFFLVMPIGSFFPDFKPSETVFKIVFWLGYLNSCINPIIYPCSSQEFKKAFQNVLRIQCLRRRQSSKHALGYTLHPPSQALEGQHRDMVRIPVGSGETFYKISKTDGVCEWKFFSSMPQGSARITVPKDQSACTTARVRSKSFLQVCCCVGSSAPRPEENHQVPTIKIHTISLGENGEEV
Summary of the method: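 Chemicals first screened in duplicate at 25 uM, then actives tested in concentration series up to 50 uM. Binding measured as displacement of radioligand from rat forebrain membrane receptors, 1 h, filtration with scintillation readout; DMSO baseline.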

[5] = test system: guinea pig Atrionatriuretic Peptide Receptor A (ANPA), gene 100135578; test: NVS_GPCR_gANPA: NovaScreen (NVS) G Protein-Coupled Receptor Assay for guinea pig Atrionatriuretic Peptide Receptor A (ANPA) (AID 2283291)
Summary of the method: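 Displacement of specific radioligand from guinea pig cerebellum membranes was read by scintillation after 1 h. A duplicate single-point screen at 25 uM was followed by a concentration series up to 50 uM, analysed relative to DMSO.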

[6] = biological target: rat Corticotropin Releasing Factor Receptor (CRF), Crhr1 (gene 58959) (UniProt P35353); test: NVS_GPCR_rCRF: NovaScreen (NVS) G Protein-Coupled Receptor Assay for rat Corticotropin Releasing Factor Receptor (CRF) (AID 2283300)
Summary of the method: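 Single-concentration (25 uM, duplicate) radioligand binding on rat cortical membrane preparations, counted by scintillation after 2 h. Activity scored as signal loss relative to DMSO negative control.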

[7] = biological target: rat Gamma-Aminobutyric Acid Type B Receptor (GABBR), Gabbr1 (gene 81657) (UniProt Q9Z0U4); test: NVS_GPCR_rGABBR: NovaScreen (NVS) G Protein-Coupled Receptor Assay for rat Gamma-Aminobutyric Acid Type B Receptor (GABBR) (AID 2283301)
Chain of rat Gamma-Aminobutyric Acid Type B Receptor (GABBR), Gabbr1 (gene 81657) (Q9Z0U4 whole entry, looked up): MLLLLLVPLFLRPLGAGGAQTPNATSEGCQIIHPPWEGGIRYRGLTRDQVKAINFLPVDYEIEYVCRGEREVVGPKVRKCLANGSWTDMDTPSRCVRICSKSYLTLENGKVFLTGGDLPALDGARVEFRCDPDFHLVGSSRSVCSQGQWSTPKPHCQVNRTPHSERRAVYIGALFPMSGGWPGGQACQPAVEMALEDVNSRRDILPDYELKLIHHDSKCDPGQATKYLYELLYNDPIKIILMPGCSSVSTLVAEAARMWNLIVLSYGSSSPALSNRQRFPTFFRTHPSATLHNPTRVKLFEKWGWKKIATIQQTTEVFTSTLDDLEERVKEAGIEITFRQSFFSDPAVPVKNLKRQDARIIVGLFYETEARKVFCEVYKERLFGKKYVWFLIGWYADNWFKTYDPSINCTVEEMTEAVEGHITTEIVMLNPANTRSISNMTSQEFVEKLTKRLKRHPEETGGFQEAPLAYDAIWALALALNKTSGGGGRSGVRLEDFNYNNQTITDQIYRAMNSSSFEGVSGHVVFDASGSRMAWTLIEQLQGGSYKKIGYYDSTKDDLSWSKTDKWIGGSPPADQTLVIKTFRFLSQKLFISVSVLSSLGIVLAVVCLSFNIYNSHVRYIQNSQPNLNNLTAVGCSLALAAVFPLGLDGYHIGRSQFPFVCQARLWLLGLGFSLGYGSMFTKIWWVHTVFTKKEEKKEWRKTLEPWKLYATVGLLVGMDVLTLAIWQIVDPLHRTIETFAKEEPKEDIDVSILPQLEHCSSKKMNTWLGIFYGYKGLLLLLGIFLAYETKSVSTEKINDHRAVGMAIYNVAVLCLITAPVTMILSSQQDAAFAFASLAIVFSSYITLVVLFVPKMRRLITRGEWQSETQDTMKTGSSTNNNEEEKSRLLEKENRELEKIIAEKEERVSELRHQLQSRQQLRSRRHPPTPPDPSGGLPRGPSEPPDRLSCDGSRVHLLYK
Summary of the method: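 Rat cortical membrane preparation, competitive radioligand binding for 1 h with filtration and scintillation readout. Actives from duplicate single-point 25 uM screening proceeded to concentration series with 50 uM top concentration.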

[8] = biological target: mouse Cholecystokinin, CCK2 Receptor (CCKB), Cckbr (gene 12426) (UniProt P56481); test: NVS_GPCR_mCKKBCentral: NovaScreen (NVS) G Protein-Coupled Receptor Assay for mouse Cholecystokinin, CCK2 Receptor (CCKB) (AID 2283293)
Chain of mouse Cholecystokinin, CCK2 Receptor (CCKB), Cckbr (gene 12426) (P56481 whole entry, looked up): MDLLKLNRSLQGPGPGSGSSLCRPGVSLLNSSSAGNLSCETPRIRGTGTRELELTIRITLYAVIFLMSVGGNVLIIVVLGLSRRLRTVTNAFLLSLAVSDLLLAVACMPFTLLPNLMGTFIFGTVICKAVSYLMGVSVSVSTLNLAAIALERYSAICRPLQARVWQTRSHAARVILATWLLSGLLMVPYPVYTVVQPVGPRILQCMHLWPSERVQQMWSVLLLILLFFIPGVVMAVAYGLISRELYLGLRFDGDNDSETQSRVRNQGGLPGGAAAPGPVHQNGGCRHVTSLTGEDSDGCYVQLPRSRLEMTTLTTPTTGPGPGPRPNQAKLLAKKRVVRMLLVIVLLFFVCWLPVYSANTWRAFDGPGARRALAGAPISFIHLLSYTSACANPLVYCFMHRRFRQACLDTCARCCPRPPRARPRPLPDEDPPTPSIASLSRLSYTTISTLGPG
Summary of the method: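 Mouse forebrain membrane preparation incubated 2 h with chemical and radioligand; bound radioactivity counted after filtration. Single-concentration duplicate screen at 25 uM, then concentration series to 50 uM max for hits, DMSO as baseline.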

[9] = biological target: rat Serotonin, 5-Hydroxytryptamine Receptor (5HT), Non-Selective Binding, Htr1a (gene 24473) (UniProt P19327); test: NVS_GPCR_r5HT_NonSelective: NovaScreen (NVS) G Protein-Coupled Receptor Assay for rat Serotonin, 5-Hydroxytryptamine Receptor (5HT), Non-Selective Binding (AID 2283295)
Chain of rat Serotonin, 5-Hydroxytryptamine Receptor (5HT), Non-Selective Binding, Htr1a (gene 24473) (P19327 whole entry, looked up): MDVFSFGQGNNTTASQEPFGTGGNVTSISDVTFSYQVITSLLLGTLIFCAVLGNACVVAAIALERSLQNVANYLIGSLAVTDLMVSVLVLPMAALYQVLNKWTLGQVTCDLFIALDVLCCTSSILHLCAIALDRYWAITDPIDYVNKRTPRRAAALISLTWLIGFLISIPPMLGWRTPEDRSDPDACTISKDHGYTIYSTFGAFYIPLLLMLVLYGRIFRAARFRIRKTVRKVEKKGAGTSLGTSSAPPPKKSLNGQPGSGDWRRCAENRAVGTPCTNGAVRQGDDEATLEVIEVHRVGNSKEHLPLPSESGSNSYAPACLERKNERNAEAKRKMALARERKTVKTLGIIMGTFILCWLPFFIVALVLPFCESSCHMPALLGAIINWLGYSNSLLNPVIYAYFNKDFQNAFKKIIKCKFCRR
Summary of the method: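 Rat cortex membrane preparation incubated 1 h with radioligand and test chemical; bound radioactivity counted after filtration. Screening began in duplicate at 25 uM with concentration-series follow-up; fitting relative to DMSO.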

[10] = test system: rat Adrenergic, Alpha 1B Receptor (Adra1B), gene 24173; test: NVS_GPCR_rAdra1B: NovaScreen (NVS) G Protein-Coupled Receptor Assay for rat Adrenergic, Alpha 1B Receptor (Adra1B) (AID 2283297)
Summary of the method: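 Filter-binding radioligand competition on membranes from rat liver, read after 1 h by scintillation counting. Single-concentration duplicate screen at 25 uM, followed by concentration-response on actives, normalised to DMSO.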

[11] = biological target: rat Neurotensin Receptor (NTS), Ntsr1 (gene 366274) (UniProt P20789); test: NVS_GPCR_rNTS: NovaScreen (NVS) G Protein-Coupled Receptor Assay for rat Neurotensin Receptor (NTS) (AID 2283308)
Chain of rat Neurotensin Receptor (NTS), Ntsr1 (gene 366274) (P20789 whole entry, looked up): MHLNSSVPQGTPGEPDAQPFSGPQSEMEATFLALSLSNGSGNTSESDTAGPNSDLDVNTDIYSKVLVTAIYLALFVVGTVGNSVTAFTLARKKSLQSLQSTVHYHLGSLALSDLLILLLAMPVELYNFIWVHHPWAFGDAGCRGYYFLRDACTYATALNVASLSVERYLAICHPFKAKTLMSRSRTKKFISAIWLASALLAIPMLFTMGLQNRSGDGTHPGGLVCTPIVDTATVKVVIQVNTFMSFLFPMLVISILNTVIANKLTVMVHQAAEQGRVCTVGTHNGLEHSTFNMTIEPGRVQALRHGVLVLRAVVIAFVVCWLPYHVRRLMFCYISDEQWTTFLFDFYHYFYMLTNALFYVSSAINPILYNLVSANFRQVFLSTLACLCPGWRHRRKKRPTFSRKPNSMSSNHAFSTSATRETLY
Summary of the method: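 Single-point duplicates at 25 uM, then concentration series to 50 uM max for hits, measured radioligand displacement on rat forebrain membrane preparations. Bound label counted by filtration scintillation at 1 h; signal loss relative to DMSO fitted.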

[12] = biological target: rat Adrenergic Receptor, Alpha 2 (Adra2), Non-selective Binding, Adra2a (gene 25083) (UniProt P22909); test: NVS_GPCR_rAdra2_NonSelective: NovaScreen (NVS) G Protein-Coupled Receptor Assay for rat Adrenergic Receptor, Alpha 2 (Adra2), Non-selective Binding (AID 2283299)
Chain of rat Adrenergic Receptor, Alpha 2 (Adra2), Non-selective Binding, Adra2a (gene 25083) (P22909 whole entry, looked up): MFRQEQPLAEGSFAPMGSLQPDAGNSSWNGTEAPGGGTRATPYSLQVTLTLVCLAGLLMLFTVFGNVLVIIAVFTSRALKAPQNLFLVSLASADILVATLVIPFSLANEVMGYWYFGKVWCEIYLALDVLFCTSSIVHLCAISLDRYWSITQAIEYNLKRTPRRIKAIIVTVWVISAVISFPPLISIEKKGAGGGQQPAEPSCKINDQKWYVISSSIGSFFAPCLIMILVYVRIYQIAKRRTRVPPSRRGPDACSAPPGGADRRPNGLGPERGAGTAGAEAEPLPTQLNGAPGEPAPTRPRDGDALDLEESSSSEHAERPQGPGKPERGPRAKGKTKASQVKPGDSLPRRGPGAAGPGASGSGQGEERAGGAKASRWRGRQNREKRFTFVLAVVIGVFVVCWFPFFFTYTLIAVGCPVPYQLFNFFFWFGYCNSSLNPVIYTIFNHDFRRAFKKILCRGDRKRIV
Summary of the method: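 Filter-based scintillation counting of radioligand binding to rat cortical membrane receptors, measured 1.25 hours post-dosing; loss of signal versus DMSO indicates displacement. Initial single-concentration duplicate at 25 uM, then concentration series.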

Adra2b (gene 24174) = Adra2b (gene 24174) (UniProt P19328); test: NVS_GPCR_rmAdra2B: NovaScreen (NVS) G Protein-Coupled Receptor Assay for hybird cells Adrenergic, Alpha 2B Receptor (Adra2B) (AID 2283306)
Chain of Adra2b (gene 24174) (P19328 whole entry, looked up): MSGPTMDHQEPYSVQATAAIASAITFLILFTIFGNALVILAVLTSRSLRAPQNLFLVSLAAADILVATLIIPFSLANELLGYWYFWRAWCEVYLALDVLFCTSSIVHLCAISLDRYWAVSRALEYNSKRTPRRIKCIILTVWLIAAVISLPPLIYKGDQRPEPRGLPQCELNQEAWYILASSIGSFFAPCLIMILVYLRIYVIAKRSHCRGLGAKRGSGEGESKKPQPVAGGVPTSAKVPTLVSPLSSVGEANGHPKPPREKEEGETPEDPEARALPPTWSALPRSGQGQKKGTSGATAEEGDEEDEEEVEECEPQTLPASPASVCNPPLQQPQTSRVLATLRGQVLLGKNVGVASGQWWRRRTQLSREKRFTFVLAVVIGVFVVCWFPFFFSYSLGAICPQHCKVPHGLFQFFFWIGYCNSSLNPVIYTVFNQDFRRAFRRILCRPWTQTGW
Summary of the method: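 Compounds screened first at 25 uM in duplicate, with actives followed up in concentration-response; specific radioligand displacement from hybrid neuroglioma/blastoma cell membrane preparations measured by filter scintillation counting after 1 h, normalized to DMSO.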

[13] = biological target: rat Opioid Receptor, Non-selective Sodium (Na+) Binding, Oprm1 (gene 25601) (UniProt P33535); test: NVS_GPCR_rOpiate_NonSelectiveNa: NovaScreen (NVS) G Protein-Coupled Receptor Assay for rat Opioid Receptor, Non-selective Sodium (Na+) Binding (AID 2283311)
Chain of rat Opioid Receptor, Non-selective Sodium (Na+) Binding, Oprm1 (gene 25601) (P33535 whole entry, looked up): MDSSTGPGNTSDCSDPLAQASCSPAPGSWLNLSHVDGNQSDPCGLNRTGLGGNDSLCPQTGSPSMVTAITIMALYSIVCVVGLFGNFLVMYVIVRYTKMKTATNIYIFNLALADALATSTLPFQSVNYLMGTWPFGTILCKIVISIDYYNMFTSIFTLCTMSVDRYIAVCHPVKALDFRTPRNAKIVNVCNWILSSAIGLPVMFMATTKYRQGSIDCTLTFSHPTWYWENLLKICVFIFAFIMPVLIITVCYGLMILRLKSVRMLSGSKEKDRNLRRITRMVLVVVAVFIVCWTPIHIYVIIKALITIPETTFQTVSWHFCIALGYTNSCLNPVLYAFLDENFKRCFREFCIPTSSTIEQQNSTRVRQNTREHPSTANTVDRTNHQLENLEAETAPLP
Summary of the method: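 Filtration radioligand binding on rat forebrain membrane preparations, read 1.5 h after dosing. Single-concentration 25 µM primary screen in duplicate, followed by singleton concentration series to 50 µM max for actives; DMSO baseline.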

[14] = biological target: Voltage-dependent N-type calcium channel subunit alpha-1B (Rattus norvegicus) (UniProt Q02294); test: NVS_IC_rCaChN: NovaScreen (NVS) Ion Channel Assay for rat Calcium Channel, Type N (CaChN) (AID 2283317)

O=c1ssc(Cl)c1Cl
outcome [1]: inactive

CC1(C)CN=C(NN=C(/C=C/c2ccc(C(F)(F)F)cc2)/C=C/c2ccc(C(F)(F)F)cc2)NC1
AC50 [2]: 37.2 µM (active)

Cc1ccc(O)cc1C
AC50 [3]: 21.1 µM (active)

c1ccc2c(c1)Nc1ccccc1S2
outcome [3]: inactive
outcome [4]: inactive

CC(Cc1ccc(OCC(=O)O)cc1)NCC(O)c1csc(C(F)(F)F)n1 (centres undefined)
outcome [5]: inactive
outcome [6]: inactive
outcome [7]: inactive

O=[N+]([O-])c1ccccc1
outcome [5]: inactive

CCC(C)(C)c1ccc(O)cc1
outcome [8]: inactive

Cc1ccc([N+](=O)[O-])cc1C
outcome [9]: inactive

CCCCN(CCCC)SN(C)C(=O)Oc1cccc2c1OC(C)(C)C2
outcome [10]: inactive
outcome [11]: inactive

CCCCC(CC)COP(=O)(Oc1ccccc1)Oc1ccccc1 (centres undefined)
outcome [12]: inactive

CC(C)Nc1ccc(Nc2ccccc2)cc1
AC50 [12]: 25 µM (active)

CCC1(c2ccccc2)C(=O)N=C(O)NC1=O (centres undefined)
outcome [7]: inactive

O=P(Oc1ccccc1)(Oc1ccccc1)Oc1ccccc1
outcome (Adra2b (gene 24174)): inactive

Nc1cc2c3c(c1)C(c1ccccc1)=N[C@@H](NC(=O)c1cccnc1)C(=O)N3CC2
outcome [13]: inactive

ClC1=C(Cl)C2(Cl)C3C(Cl)C(Cl)CC3C1(Cl)C2(Cl)Cl (centres undefined)
outcome [14]: inactive
